{"source": "PubChem BioAssay", "note": "A number with no mark means an inactive call. The rule behind the calls is not given here."}
{"molecular_target": "Pantothenate synthetase (Mycobacterium tuberculosis (strain ATCC 25618 / H37Rv)) (UniProt P9WIL5)", "sequence (P9WIL5 whole entry, looked up)": "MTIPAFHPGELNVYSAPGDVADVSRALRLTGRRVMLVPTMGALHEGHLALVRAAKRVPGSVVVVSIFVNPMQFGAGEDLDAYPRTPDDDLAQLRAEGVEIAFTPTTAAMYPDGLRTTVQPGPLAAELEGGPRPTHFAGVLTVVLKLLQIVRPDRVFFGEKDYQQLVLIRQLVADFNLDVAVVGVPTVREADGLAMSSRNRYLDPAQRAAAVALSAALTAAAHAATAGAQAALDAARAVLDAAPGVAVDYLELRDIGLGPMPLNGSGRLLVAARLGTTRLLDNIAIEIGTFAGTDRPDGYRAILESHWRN", "assay": "Recombinant Mtb pantothenate synthetase (PanC) inhibitors, coupled enzyme, confirmatory (AID 375);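 note: 0% = full reaction with vehicle and 100% = no enzyme background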", "conditions": "coupled enzyme assay; at 10 µM, hits give high values", "units": {"inhibition": "%"}}
{"smiles": "CCOCCOc1nc2c(c(=O)n(C)c(=O)n2C)n1Cc1ccc(C)cc1", "inhibition": 0}
{"smiles": "CCCCC(CC)C(=O)Nc1ccccc1C#N", "note": "(stereo not given)", "inhibition": 0}
{"smiles": "COc1ccc(C(C(=O)NC2CCCCC2)N2CCC3(CC2)OCCO3)cc1", "note": "(stereo not given)", "inhibition": 0}
{"smiles": "O=C(Cn1cnc2c(nnn2Cc2ccccc2)c1=O)c1ccc(Cl)cc1", "inhibition": 5}
{"smiles": "Cc1ccc(S(=O)(=O)N2CCCC(c3nnc4n3-c3ccccc3SC4)C2)cc1", "note": "(stereo not given)", "inhibition": 9}
{"smiles": "CN(C)S(=O)(=O)c1ccc(C(=O)Nc2ccccc2C(=O)O)cc1", "inhibition": 8}
{"smiles": "CCOC(=O)c1sc2ncn(/N=C/N(C)C)c(=O)c2c1C", "inhibition": 8}
{"smiles": "CCCCCC(=O)O[C@]1(C(C)=O)CC[C@H]2[C@@H]3CCC4=CC(=O)CC[C@]4(C)[C@H]3CC[C@@]21C", "inhibition": 0}
{"smiles": "COCCCC/C(=N\\OCCN)c1ccc(C(F)(F)F)cc1", "inhibition": 0}
{"smiles": "O=C(CCN1C(=O)COc2ccccc21)N1CCN(c2ccccn2)CC1", "inhibition": 0}
{"smiles": "Cc1cnc(C(=O)OCC(=O)Nc2ccc(Cl)cc2Cl)cn1", "inhibition": 8}
{"smiles": "c1ccc(-n2ncc3c(N4CCCCC4)ncnc32)cc1", "inhibition": 0}
{"smiles": "COC(=O)Cc1cc(=O)[nH]c(Nc2nc3ccccc3o2)n1", "inhibition": 0}
{"smiles": "c1ccc(-c2ccc(C(c3ccccc3)n3ccnc3)cc2)cc1", "note": "(stereo not given)", "inhibition": 3}
{"smiles": "CC(C)N(C(=O)CSc1nnc(-c2cc3ccccc3cc2O)n1Cc1ccco1)C(C)C", "inhibition": 1}
{"smiles": "Cc1nc(/N=C(\\N)Nc2ccccc2)nc2ccccc12", "inhibition": 0}
{"smiles": "C[C@]12CCC(=O)C=C1CC[C@@H]1[C@@H]2CC[C@@]2(C)[C@H]1CC[C@]2(O)C(=O)CO", "inhibition": 0}
{"smiles": "COc1ccccc1N1CCN(c2cc(=O)n(Cc3ccc(F)cc3)c(=O)[nH]2)CC1", "inhibition": 0}
{"smiles": "c1ccc(-c2nnc(OCCN3CCOCC3)c3ccccc23)cc1", "inhibition": 0}
{"smiles": "CCCCNc1cc(C(=O)O)cc(S(N)(=O)=O)c1Oc1ccccc1", "inhibition": 3}
{"smiles": "COc1ccc(S(=O)(=O)N2CCCC(C(=O)N3CCCCCC3)C2)cc1", "note": "(stereo not given)", "inhibition": 6}
{"smiles": "CCCS(=O)(=O)N1CCN(C(=O)c2cccnc2)CC1", "inhibition": 0}
{"smiles": "OCCN1CCN(CCCN2c3ccccc3Sc3ccc(C(F)(F)F)cc32)CC1", "inhibition": 2}
{"smiles": "CCOC(=O)Nc1ccc2c(c1)N(C(=O)OCCN(C)C)c1ccccc1CC2", "inhibition": 3}
{"smiles": "Nc1ncnc2oc(-c3ccco3)c(-c3ccco3)c12", "inhibition": 2}
{"smiles": "O=C(Cn1nnc2ccccc2c1=O)NC1CCCc2ccccc21", "note": "(stereo not given)", "inhibition": 5}
{"smiles": "COc1ccc(C)cc1-n1nnnc1SC/C(O)=C(\\C#N)c1nc2ccccc2[nH]1", "inhibition": 4}
{"smiles": "O=C(Nc1ccc2c(c1)OCO2)C1CCCN1C(=O)Nc1ccccc1F", "note": "(stereo not given)", "inhibition": 3}
{"smiles": "COCCn1c(CN(Cc2ccccc2)Cc2ccccc2)nc2c1c(=O)n(C)c(=O)n2C", "inhibition": 0}
{"smiles": "O=C(Cc1c(F)cccc1Cl)Nc1ccncc1", "inhibition": 6}
{"smiles": "CCOc1cc(NC(=O)c2ccco2)c(OCC)cc1NC(=O)CCC(=O)NCc1cccnc1", "inhibition": 3}
{"smiles": "C=CCN1C(=O)C2(C(C#N)=C(N)Oc3n[nH]c(CCC)c32)c2ccccc21", "note": "(stereo not given)", "inhibition": 0}
{"smiles": "Cc1ccc(O)c(-c2cc3ccccc3[nH]2)c1", "inhibition": 0}
{"smiles": "C/C=C(/C(=C/C)c1ccc(O)cc1)c1ccc(O)cc1", "inhibition": 0}
{"smiles": "O=C(CSc1nnc(C2COc3ccccc3O2)o1)N1CCCc2ccccc21", "note": "(stereo not given)", "inhibition": 0}
{"smiles": "CCOC(=O)c1ccc(NS(=O)(=O)c2ccc(SC)cc2)cc1", "inhibition": 0}
{"smiles": "CC(C)(C)NC(=O)Cn1nnc(-c2cccs2)n1", "inhibition": 5}
{"smiles": "N#Cc1c(-c2ccccc2)nc(N2CCCCCC2)[nH]c1=O", "inhibition": 0}
{"smiles": "COc1cc2nc(N3CCN(C(=O)C4COc5ccccc5O4)CC3)nc(N)c2cc1OC", "note": "(stereo not given)", "inhibition": 3}
{"smiles": "CCC(C)N=C1SCC(C)(/C=N/O)S1", "note": "(stereo not given)", "inhibition": 0}
